Measured values: PubChem BioAssay AID1159580 (chemical genetic matrix, 2015)
About 2,000 (36%) of roughly 5,500 compounds were called active. Roughly 18% stayed inconclusive and do not appear here. Cut-off read from the data, not from the text of the source: active = normalized growth mostly below about 0.91 (no sharp cut-off); inconclusive = no clear call, values can overlap the other calls; inactive = mostly above about 0.92. This is one part of the list.

Experiment: chemical genetic growth profiling, strain panel (AID 1159580);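 note: tested at 20 µM; growth read once vehicle control cultures reached saturation at 30 °C; 1 = growth at the plate median or of vehicle wells; lower values mean less growth of the strain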
Details: S. cerevisiae deletion strains, growth OD

Measured: normalized growth

N[C@H](CCC(=O)NCS(=O)(=O)O)C(=O)O
inactive: locus YAL013W, strain DEP1, active compounds read low 1.01 | locus YAL040C, strain CLN3, active compounds read low 0.996 | locus YCL061C, strain MRC1 (second series), active compounds read low 1.01 | locus YDR150W, strain NUM1, active compounds read low 1 | locus YDR363W, strain ESC2, active compounds read low 1.02 | locus YER002W, strain NOP16, active compounds read low 1.02 | locus YGR078C, strain PAC10, active compounds read low 0.997 | locus YGR229C, strain SMI1, active compounds read low 1.03 | locus YMR263W, strain SAP30, active compounds read low 1.01 | locus YMR307W, strain GAS1, active compounds read low 1 | locus YNL128W, strain TEP1, active compounds read low 1 | locus YNL175C, strain NOP13, active compounds read low 0.998 | locus YNL197C, strain WHI3, active compounds read low 0.997 | locus YNL224C, strain SQS1, active compounds read low 0.986 | locus YNL322C, strain KRE1, active compounds read low 1.01 | locus YOR083W, strain WHI5 (second series), active compounds read low 0.981 | locus YPL055C, strain LGE1, active compounds read low 1.02 | locus YPL241C, strain CIN2, active compounds read low 1
